From article PMC11006913
Where a chain is given by its changes, count along the chain named.

What was measured:
Experiment in all cases: PBM; 200 nM protein, PBS
Conditions in all cases: dsDNA, one strand shown
[1] = biological target: NKX2-5 (Homo sapiens, UniProt P52952 125-210, R139K)
[2] = biological target: ALX3 (Homo sapiens, UniProt O95076 139-225, N203Q)
[3] = biological target: ALX3 (Homo sapiens, UniProt O95076 139-225)
[4] = biological target: ALX3 (Homo sapiens, UniProt O95076 139-225, L168Q)
Chain of ALX3 (Homo sapiens, UniProt O95076 139-225, L168Q) (O95076 139-225 L168Q): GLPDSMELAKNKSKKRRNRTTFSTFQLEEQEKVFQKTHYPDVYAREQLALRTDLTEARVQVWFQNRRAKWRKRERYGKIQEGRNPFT

[5] = biological target: ALX3 (Homo sapiens, UniProt O95076 139-225, L168V)
Chain of ALX3 (Homo sapiens, UniProt O95076 139-225, L168V) (O95076 139-225 L168V): as the sequence (O95076 139-225 L168Q) above, with Q30V counted along it

[6] = biological target: ALX3 (Homo sapiens, UniProt O95076 139-225, N203S)
Chain of ALX3 (Homo sapiens, UniProt O95076 139-225, N203S) (O95076 139-225 N203S): as the sequence (O95076 139-225 L168Q) above, with Q30L, N65S counted along it

[7] = biological target: NKX2-5 (Homo sapiens, UniProt P52952 125-210)
Chain of NKX2-5 (Homo sapiens, UniProt P52952 125-210) (P52952 125-210): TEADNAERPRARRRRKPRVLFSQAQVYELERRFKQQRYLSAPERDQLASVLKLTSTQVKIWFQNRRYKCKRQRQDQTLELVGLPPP

[8] = biological target: T1, NKX2-6 (Homo sapiens, UniProt A6NCS4 118-204, R150C)
T1 sequence: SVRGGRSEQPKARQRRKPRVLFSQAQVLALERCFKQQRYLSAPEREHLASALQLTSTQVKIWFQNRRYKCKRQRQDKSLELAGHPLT

[9] = biological target: T2, NKX2-6 (Homo sapiens, UniProt A6NCS4 118-204)
T2 sequence: T1 sequence with C33R

[10] = biological target: T3, NKX2-6 (Homo sapiens, UniProt A6NCS4 118-204, F151L)
T3 sequence: T1 sequence with C33R, F34L

[11] = biological target: NKX3-2 (Homo sapiens, UniProt P78367 192-278, P234S)
Chain of NKX3-2 (Homo sapiens, UniProt P78367 192-278, P234S) (P78367 192-278 P234S): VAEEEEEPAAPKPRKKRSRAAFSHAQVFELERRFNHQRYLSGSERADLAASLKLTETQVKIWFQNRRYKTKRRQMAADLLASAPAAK

[12] = biological target: NKX3-2 (Homo sapiens, UniProt P78367 192-278)
Chain of NKX3-2 (Homo sapiens, UniProt P78367 192-278) (P78367 192-278): as the sequence (P78367 192-278 P234S) above, with S43P counted along it

[13] = biological target: HOXD13 (Homo sapiens, UniProt P35453 263-343, T313R)
Chain of HOXD13 (Homo sapiens, UniProt P35453 263-343, T313R) (P35453 263-343 T313R): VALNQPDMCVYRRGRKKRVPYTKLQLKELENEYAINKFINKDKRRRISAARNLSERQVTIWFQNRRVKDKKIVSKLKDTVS

[14] = biological target: HOXD13 (Homo sapiens, UniProt P35453 263-343)
Chain of HOXD13 (Homo sapiens, UniProt P35453 263-343) (P35453 263-343): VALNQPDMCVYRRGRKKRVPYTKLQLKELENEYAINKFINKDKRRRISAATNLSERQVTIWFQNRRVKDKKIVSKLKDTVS

[15] = biological target: HOXD13 (Homo sapiens, UniProt P35453 263-343, T313A)
Chain of HOXD13 (Homo sapiens, UniProt P35453 263-343, T313A) (P35453 263-343 T313A): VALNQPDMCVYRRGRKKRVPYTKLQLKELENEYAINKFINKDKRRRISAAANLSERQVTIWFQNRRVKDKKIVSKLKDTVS

[16] = biological target: ALX1 (Homo sapiens, UniProt Q15699 118-204, L144V)
Chain of ALX1 (Homo sapiens, UniProt Q15699 118-204, L144V) (Q15699 118-204 L144V): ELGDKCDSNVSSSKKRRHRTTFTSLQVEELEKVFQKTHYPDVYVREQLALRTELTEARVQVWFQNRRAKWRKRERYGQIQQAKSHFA

[17] = biological target: ALX1 (Homo sapiens, UniProt Q15699 118-204, L144R)
Chain of ALX1 (Homo sapiens, UniProt Q15699 118-204, L144R) (Q15699 118-204 L144R): as the sequence (Q15699 118-204 L144V) above, with V27R counted along it

[18] = biological target: ALX1 (Homo sapiens, UniProt Q15699 118-204)
Chain of ALX1 (Homo sapiens, UniProt Q15699 118-204) (Q15699 118-204): as the sequence (Q15699 118-204 L144V) above, with V27L counted along it

[19] = biological target: MSX2 (Homo sapiens, UniProt P35548 130-214, R199I)
Chain of MSX2 (Homo sapiens, UniProt P35548 130-214, R199I) (P35548 130-214 R199I): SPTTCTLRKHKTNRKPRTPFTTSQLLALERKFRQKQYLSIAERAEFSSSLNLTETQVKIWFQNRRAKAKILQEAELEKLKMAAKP

[20] = biological target: MSX2 (Homo sapiens, UniProt P35548 130-214)
Chain of MSX2 (Homo sapiens, UniProt P35548 130-214) (P35548 130-214): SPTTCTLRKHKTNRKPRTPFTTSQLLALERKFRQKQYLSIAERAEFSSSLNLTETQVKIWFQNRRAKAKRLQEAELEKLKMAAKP

[21] = biological target: MSX2 (Homo sapiens, UniProt P35548 130-214, F161Y)
Chain of MSX2 (Homo sapiens, UniProt P35548 130-214, F161Y) (P35548 130-214 F161Y): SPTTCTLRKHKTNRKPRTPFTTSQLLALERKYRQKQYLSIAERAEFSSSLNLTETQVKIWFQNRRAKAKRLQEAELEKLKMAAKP

Chain of NKX2-5 (Homo sapiens, UniProt P52952 125-210, R139K) (P52952 125-210 R139K): as the sequence (P52952 125-210) above, with R15K counted along it
Chain of ALX3 (Homo sapiens, UniProt O95076 139-225) (O95076 139-225): as the sequence (O95076 139-225 L168Q) above, with Q30L counted along it
Chain of ALX3 (Homo sapiens, UniProt O95076 139-225, N203Q) (O95076 139-225 N203Q): as the sequence (O95076 139-225 L168Q) above, with Q30L, N65Q counted along it

CGACCTCG
binding signal [1]: 9.01 upbm affinity estimate (log intensity, higher = more binding, comparable within an allelic series)
binding signal [2]: 7.77 upbm affinity estimate (log intensity, higher = more binding, comparable within an allelic series)
binding signal [3]: 7.62 upbm affinity estimate (log intensity, higher = more binding, comparable within an allelic series)
binding signal [4]: 7.78 upbm affinity estimate (log intensity, higher = more binding, comparable within an allelic series)
binding signal [5]: 7.74 upbm affinity estimate (log intensity, higher = more binding, comparable within an allelic series)
binding signal [6]: 7.75 upbm affinity estimate (log intensity, higher = more binding, comparable within an allelic series)
binding signal [7]: 9.16 upbm affinity estimate (log intensity, higher = more binding, comparable within an allelic series)

CACTTAGG
binding signal [1]: 12.6 upbm affinity estimate (log intensity, higher = more binding, comparable within an allelic series)
binding signal [8]: 11.7 upbm affinity estimate (log intensity, higher = more binding, comparable within an allelic series)
binding signal [9]: 13.5 upbm affinity estimate (log intensity, higher = more binding, comparable within an allelic series)
binding signal [10]: 10.8 upbm affinity estimate (log intensity, higher = more binding, comparable within an allelic series)
binding signal [11]: 12.9 upbm affinity estimate (log intensity, higher = more binding, comparable within an allelic series)
binding signal [7]: 12.5 upbm affinity estimate (log intensity, higher = more binding, comparable within an allelic series)
binding signal [12]: 13 upbm affinity estimate (log intensity, higher = more binding, comparable within an allelic series)

AAGTGGCC
binding signal [1]: 12.4 upbm affinity estimate (log intensity, higher = more binding, comparable within an allelic series)
binding signal [8]: 11.6 upbm affinity estimate (log intensity, higher = more binding, comparable within an allelic series)
binding signal [9]: 13.3 upbm affinity estimate (log intensity, higher = more binding, comparable within an allelic series)
binding signal [10]: 10.5 upbm affinity estimate (log intensity, higher = more binding, comparable within an allelic series)
binding signal [11]: 12.9 upbm affinity estimate (log intensity, higher = more binding, comparable within an allelic series)
binding signal [7]: 12.4 upbm affinity estimate (log intensity, higher = more binding, comparable within an allelic series)
binding signal [12]: 13.1 upbm affinity estimate (log intensity, higher = more binding, comparable within an allelic series)

CAGGTCGC
binding signal [1]: 9.22 upbm affinity estimate (log intensity, higher = more binding, comparable within an allelic series)
binding signal [13]: 9.62 upbm affinity estimate (log intensity, higher = more binding, comparable within an allelic series)
binding signal [14]: 9.82 upbm affinity estimate (log intensity, higher = more binding, comparable within an allelic series)
binding signal [15]: 9.97 upbm affinity estimate (log intensity, higher = more binding, comparable within an allelic series)
binding signal [7]: 9.21 upbm affinity estimate (log intensity, higher = more binding, comparable within an allelic series)

CAAGTGGG
binding signal [1]: 12.3 upbm affinity estimate (log intensity, higher = more binding, comparable within an allelic series)
binding signal [8]: 11.7 upbm affinity estimate (log intensity, higher = more binding, comparable within an allelic series)
binding signal [7]: 12.3 upbm affinity estimate (log intensity, higher = more binding, comparable within an allelic series)

CACTTACC
binding signal [1]: 12.4 upbm affinity estimate (log intensity, higher = more binding, comparable within an allelic series)
binding signal [8]: 11.6 upbm affinity estimate (log intensity, higher = more binding, comparable within an allelic series)
binding signal [9]: 13.4 upbm affinity estimate (log intensity, higher = more binding, comparable within an allelic series)
binding signal [10]: 10.7 upbm affinity estimate (log intensity, higher = more binding, comparable within an allelic series)
binding signal [11]: 12.7 upbm affinity estimate (log intensity, higher = more binding, comparable within an allelic series)
binding signal [7]: 12.3 upbm affinity estimate (log intensity, higher = more binding, comparable within an allelic series)
binding signal [12]: 12.8 upbm affinity estimate (log intensity, higher = more binding, comparable within an allelic series)

CCAGCAGG
binding signal [1]: 8.6 upbm affinity estimate (log intensity, higher = more binding, comparable within an allelic series)
binding signal [16]: 6.58 upbm affinity estimate (log intensity, higher = more binding, comparable within an allelic series)
binding signal [17]: 6.51 upbm affinity estimate (log intensity, higher = more binding, comparable within an allelic series)
binding signal [18]: 6.53 upbm affinity estimate (log intensity, higher = more binding, comparable within an allelic series)
binding signal [7]: 8.77 upbm affinity estimate (log intensity, higher = more binding, comparable within an allelic series)

GCGGCCAC
binding signal [1]: 8.75 upbm affinity estimate (log intensity, higher = more binding, comparable within an allelic series)
binding signal [8]: 9.34 upbm affinity estimate (log intensity, higher = more binding, comparable within an allelic series)
binding signal [7]: 8.78 upbm affinity estimate (log intensity, higher = more binding, comparable within an allelic series)

ACAATTAC
binding signal [1]: 10.9 upbm affinity estimate (log intensity, higher = more binding, comparable within an allelic series)
binding signal [19]: 12.3 upbm affinity estimate (log intensity, higher = more binding, comparable within an allelic series)
binding signal [20]: 13.5 upbm affinity estimate (log intensity, higher = more binding, comparable within an allelic series)
binding signal [21]: 13.2 upbm affinity estimate (log intensity, higher = more binding, comparable within an allelic series)
binding signal [7]: 11 upbm affinity estimate (log intensity, higher = more binding, comparable within an allelic series)

CGTCGGTC
binding signal [1]: 8.88 upbm affinity estimate (log intensity, higher = more binding, comparable within an allelic series)
binding signal [8]: 9.56 upbm affinity estimate (log intensity, higher = more binding, comparable within an allelic series)
binding signal [9]: 9.23 upbm affinity estimate (log intensity, higher = more binding, comparable within an allelic series)
binding signal [10]: 9.36 upbm affinity estimate (log intensity, higher = more binding, comparable within an allelic series)
binding signal [7]: 8.91 upbm affinity estimate (log intensity, higher = more binding, comparable within an allelic series)

CTGGCCGA
binding signal [1]: 8.94 upbm affinity estimate (log intensity, higher = more binding, comparable within an allelic series)
binding signal [8]: 9.45 upbm affinity estimate (log intensity, higher = more binding, comparable within an allelic series)
binding signal [7]: 8.74 upbm affinity estimate (log intensity, higher = more binding, comparable within an allelic series)

CCAGCAGC
binding signal [1]: 8.8 upbm affinity estimate (log intensity, higher = more binding, comparable within an allelic series)
binding signal [9]: 9.28 upbm affinity estimate (log intensity, higher = more binding, comparable within an allelic series)
binding signal [10]: 9.29 upbm affinity estimate (log intensity, higher = more binding, comparable within an allelic series)
binding signal [7]: 8.73 upbm affinity estimate (log intensity, higher = more binding, comparable within an allelic series)
